Results filed as inconclusive are left out. A number with no mark means an inactive call. Active and inactive are the calls of the source. The call rests on the fitted dose curve; in most records, active means well fitted inhibition curve with a large enough effect; inconclusive means small, poorly fitted or top-dose-only effect; inactive means no such curve, though single readings can be large or run the other way.
Potency means the concentration at half of the fitted maximal effect.

For the assay, the target named is Cruzipain (Trypanosoma cruzi) (UniProt P25779). The experiment in a line: Confirmation qHTS Assay for Inhibitors of Cruzain. Further: nearly all actives have a fitted effect of over 40% in size.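 On activity change, negative = inhibition: plate controls were uninhibited enzyme control for no effect and buffer wells lacking enzyme for full effect.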 Particulars: purified cruzain, Z-FR-AMC fluorescence, 0.01% Triton. The method, boiled down: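 Reaction progress from the 60 s rise in AMC fluorescence (ex 360, em 450 nm) after adding 2 uM Z-FR-AMC. Before this, 1.5 nM cruzain sat 15 min at room temperature with compound in pH 5.5 acetate buffer with 5 mM DTT and 0.01% Triton X-100.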
Chain of Cruzipain (Trypanosoma cruzi) (P25779 123-467 limits assumed): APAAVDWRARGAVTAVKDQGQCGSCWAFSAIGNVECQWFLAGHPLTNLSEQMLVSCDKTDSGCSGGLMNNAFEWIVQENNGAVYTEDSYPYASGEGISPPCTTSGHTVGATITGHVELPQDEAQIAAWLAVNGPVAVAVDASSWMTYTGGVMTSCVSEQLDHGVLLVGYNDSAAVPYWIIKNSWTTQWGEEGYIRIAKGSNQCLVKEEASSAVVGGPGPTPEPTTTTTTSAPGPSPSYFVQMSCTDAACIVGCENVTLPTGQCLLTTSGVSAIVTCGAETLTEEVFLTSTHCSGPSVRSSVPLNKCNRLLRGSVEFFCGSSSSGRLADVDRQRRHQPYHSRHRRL
On the technique in general: Quantitative high-throughput screening tests each substance at several concentrations.
With `N#Cc1nc(NCC(F)F)nc(Nc2cc(F)cc(F)c2)n1`, the Potency was 0.0251 µM (active).

In the case of `Cc1ccccc1NC(=O)CSc1nnc(-c2ccco2)c(-c2ccco2)n1`, the Potency is 14.1 µM (active).

Take `CC(C)C[C@H](NC(=O)[C@@H]1O[C@H]1C(=O)O)C(=O)NCCCCN=C(N)N`: the Potency is 0.112 µM (active).

Regarding `NC(=S)N/N=C/c1ccc(-c2cc(Cl)ccc2Cl)o1`, the Potency was 2 µM (active).

For the compound `COc1cccc(CNC(=O)c2ccc3c(c2)N(Cc2ccc(F)cc2Cl)C(=O)c2ccccc2S3)c1`, the activity change, negative = inhibition is 2.24%.

In the case of `CC(C)COC(=O)c1nnsc1NC(=O)Nc1ccccc1`, the activity change, negative = inhibition was -3.71%.

`Cc1ccc(Nc2nc(C#N)nc(NC3CCCC3)n2)cc1`: the Potency was 0.447 µM (active).

With `CC(C)(C)c1ccccc1Nc1nc(C#N)nc(NC2CCCC2)n1`, the Potency is 2 µM (active).

Turning to `Cc1nc2cc(-c3ccccc3)nn2c(C)c1CCC(=O)N1CCN(c2ccccc2)CC1`, the activity change, negative = inhibition was -13%.

Regarding `O=C(CNC(=O)c1cccc(Cl)c1)OC(C(=O)Nc1cc(C(F)(F)F)ccc1Cl)c1ccccc1` (centres undefined), the Potency was 12.6 µM (active).

Turning to `Cc1ccc(OCCn2c(CCNC(=O)C3CCCCC3)nc3ccccc32)cc1`, the Potency was 0.1 µM (active).

As to `N#Cc1nc(Nc2cccc(Cl)c2)c2ncn(C3CCCC3)c2n1`, the Potency was 0.0501 µM (active).

For the compound `Cc1cc(=O)oc2cc(OCC(=O)N3CCOCC3)ccc12`, the Potency was 8.91 µM (active).

For the compound `Cc1ccc(C(=O)NC2CCN(C#N)CC2)cc1`, the activity change, negative = inhibition was -5.84%.

In the case of `COc1ccccc1C(=O)NCC(=O)OCC(=O)c1cccc2ccccc12`, the Potency was 31.6 µM (active).

`Cc1ccc2[nH]c(=O)c(CN(Cc3ccco3)Cc3nnnn3Cc3ccccc3)cc2c1`: the activity change, negative = inhibition was -13.8%.

As for `CSCC[C@H](NC(=O)COc1ccc(Cl)cc1Cl)c1nc2ccccc2[nH]1`, the Potency was 2.82 µM (active).

Regarding `N#Cc1nc(N2CCCC2)nc(N2CCCC2)n1`, the Potency was 7.08 µM (active).

For `O=C(CNC(=O)c1ccccc1)OC(C(=O)Nc1cc([N+](=O)[O-])ccc1F)c1ccccc1` (centres undefined), the Potency was 12.6 µM (active).

For `C[C@H](CCC(=O)O)[C@H]1CC[C@@H]2[C@@H]3[C@@H](O)C[C@H]4C[C@@H](O)CC[C@@]4(C)[C@H]3CC[C@@]21C`, the activity change, negative = inhibition is 2.73%.

Regarding `CCc1ccc2[nH]c(=O)c(CN(Cc3ccco3)Cc3nnnn3Cc3ccco3)cc2c1`, the activity change, negative = inhibition was -11.7%.

As for `CC(C)CC(OC(=O)CNC(=O)c1ccccc1)C(=O)Nc1cc(C(F)(F)F)ccc1Cl` (centres undefined), the Potency was 7.94 µM (active).

With `O=C(NC1CCCC1)c1ccc2nc(-c3ccco3)c(-c3ccco3)nc2c1`, the Potency was 8.91 µM (active).

`COC(=O)Sc1nc(N2CCOCC2)c2c(c1C#N)CC(C)(C)OC2`: the Potency is 14.1 µM (active).

Consider `O=C(NC1CC1)c1ccc2nc(-c3ccco3)c(-c3ccco3)nc2c1`, for which the Potency is 14.1 µM (active).

For `CCSc1nnc(NC(=O)c2ccc(Br)s2)s1`, the activity change, negative = inhibition is -4.82%.

Regarding `CCOc1ccc(NC(=O)c2ccc(CNc3c(NC4CCCCC4)c(=O)c3=O)cc2)cc1`, the activity change, negative = inhibition was 1.77%.

As for `CCn1cnc2c(Nc3ccc(Cc4cccnc4)cc3)nc(C#N)nc21`, the Potency was 14.1 µM (active).

For `COc1ccc(NC(=O)C(OC(=O)CNC(=O)c2ccccc2)c2ccccc2)cc1Cl` (centres undefined), the Potency was 12.6 µM (active).

Regarding `O=C(CNC(=O)C(c1ccccc1)c1ccccc1)OCC(=O)c1cccc2ccccc12`, the activity change, negative = inhibition was 17.8%.

For `Clc1ccccc1-c1nn2c(-c3cc(-c4ccccc4)n[nH]3)nnc2s1`, the activity change, negative = inhibition is -2.56%.

As for `O=c1cc(-c2cccc(Br)c2)nc(-c2ccccc2F)o1`, the Potency was 11.2 µM (active).

With `S=C(NC1CCCCC1)N(CCc1nc2ccccc2[nH]1)C1CCCC1`, the Potency was 0.631 µM (active).

Turning to `O=C(COC(=O)CNC(=O)C1CCCCC1)NC1CCCC1`, the Potency was 12.6 µM (active).

With `O=C(CNC(=O)c1ccccc1)OCC(=O)c1ccc2ccccc2c1`, the Potency was 15.8 µM (active).

Take `O=C(NCCc1nc2ccccc2n1CCOc1ccc(Cl)cc1)C1CCCCC1`: the Potency was 0.158 µM (active).

As to `Cc1ccc(C(=O)Oc2oc(-c3ccco3)nc2C=Nc2ccc(Cl)cc2)cc1`, the Potency was 11.2 µM (active).

For `O=C(NC(=S)Nc1nc(-c2cccc3ccccc23)cs1)c1cc2ccccc2o1`, the activity change, negative = inhibition is -1.65%.

With `CNc1oc(/C=C/c2cc(OC)c(OC)c(OC)c2)nc1C#N`, the Potency was 15.8 µM (active).

The record behind these values is PubChem BioAssay AID2158 (National Center for Advancing Translational Sciences (NCATS), 2009).
